Data on two compounds can be found in ChEMBL document CHEMBL1201862, “PubChem BioAssay data set” (2004).

Where “and” joins values, the source holds several entries; their conditions need not be identical. Equal values may be shown once. Among all 310,000 compounds or so, about 11,000 (3.5%) were called active. About 4% were inconclusive and are not listed. The rule behind the calls is not given here. The entries come from a sample that favours actives as a whole.

In the test the target is T1, 4'-phosphopantetheinyl transferase ffp (Bacillus subtilis) (UniProt Q9F4F7).
T1 sequence (whole entry): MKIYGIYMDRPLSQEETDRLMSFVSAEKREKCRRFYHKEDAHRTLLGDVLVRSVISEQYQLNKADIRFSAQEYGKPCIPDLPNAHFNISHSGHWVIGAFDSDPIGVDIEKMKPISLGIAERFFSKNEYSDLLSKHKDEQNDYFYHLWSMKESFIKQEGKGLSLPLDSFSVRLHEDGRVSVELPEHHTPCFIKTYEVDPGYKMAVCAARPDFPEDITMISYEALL
The test can be described thus: qHTS Assay for Inhibitors of Bacillus subtilis Sfp phosphopantetheinyl transferase (PPTase). In kind it is functional.
On to `N[C@H](CCC(=O)O)C(=O)O`, for which the Potency is 44.7 µM (active) and 56.2 µM (active).
As for `N[C@@H](CCC(=O)O)C(=O)O`, the Potency is 50.1 µM (active).
